A short description of the assay: NCI Yeast Anticancer Drug Screen. Data for the cln2 rad14 strain (AID 165).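 Also: 0% = growth equal to vehicle treated cultures.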 The following applies: S. cerevisiae cln2 rad14 strain, stronger effect = higher value. The procedure:
Growth inhibition of yeast strains with defined genetic alterations is measured as a screen for potential anti-cancer activity. Selected strains with alterations in DNA damage repair or cell cycle control were exposed to compounds and growth inhibition was measured relative to vehicle treated controls. The strain used in this assay is cln2 rad14

The mark [1] stands for this setting: at 5.0 µM (retest, dose inferred, filed as 0.5).
Setting [2] is: at 50.0 µM (retest, dose inferred, filed as 5.0).

Values joined by “and” are separate entries in the source; they are usually repeats but may differ in a detail not shown here. Equal entries are not always repeated. The panel holds about 79,000 compounds, 15% with a hit somewhere; the sample as a whole holds those more often. A number with no mark means an inactive call. Active and inactive are the calls of the source. Rule as the data show it: active = growth inhibition above about 70%; inactive = the rest.

`CC(C)c1ccc(C2NC(=S)NC3=C2c2ccccc2C3=O)cc1` (stereo unspecified): the growth inhibition under setting [1] was -9%, the growth inhibition under setting [2] is 26% and the growth inhibition (at 50.0 µM) was 66.8%.
In the case of `COC1=C(N=[N+]=[N-])C(=O)c2ncccc2C1=O`, the growth inhibition is 24% under setting [1], 93% (active) under setting [2] and 80.5% (active) (at 50.0 µM).
With `COc1ccc2[nH]c3c(C)c4cc[n+](C)cc4c(C)c3c2c1`, the growth inhibition is 2% and 24% under setting [1]; 25% and 30% under setting [2]; 39.2% and 23.3% (at 50.0 µM).
Consider `Nc1cccc2cc(Cl)cnc12`, for which the growth inhibition under setting [1] is 52%, the growth inhibition under setting [2] is 41% and the growth inhibition (at 50.0 µM) was 49.3%.
The corresponding values for `CCOC(=O)/C(O)=C(/C=N/C(=S)Nc1c(CC)cccc1CC)C(=O)OCC` are -1%, 25% and 35.2%.
As for `CCOc1nc(OCC)nc(-c2cccn2-c2ccccc2)n1`, the growth inhibition is, setting by setting: under setting [1], 55%; under setting [2], 83% (active).
For `OC1C#CCSCC#C/C=C\1` (stereo unspecified), the growth inhibition was 60% under setting [1], 93% (active) under setting [2] and 52% (at 50.0 µM).
The corresponding values for `COc1cc(C(C)C(C(=O)O)C(=O)C(=O)O)cc(OC)c1OC` (stereo unspecified) are 10%, 76% (active) and -22.4%.
The corresponding values for `Oc1ccc(Cc2nccc3cc(O)c(O)cc23)cc1O` are 43%, 63% and -42.5%.
The corresponding values for `O=C1OC(c2ccc(Cl)cc2)Sc2ccccc21` (stereo unspecified) are -61%, -14% and -26.9%.
`O=C(/C(=C/c1ccccc1)CBr)c1ccccc1`: the growth inhibition was 25% under setting [1]; 93% (active) under setting [2]; 41.5% and 67.5% (at 50.0 µM).
`O=C1c2ccc(O)cc2C(=O)c2c(O)ccc(O)c21`: the growth inhibition is 32% under setting [1], 88% (active) under setting [2] and 51% (at 50.0 µM).
The corresponding values for `Cc1ccc(N(C=O)c2c([N+](=O)[O-])cc([N+](=O)[O-])c3c2=[N+]([O-])CN=3)cc1` are 28%, 81% (active) and 31.6%.
On the same counts, the results for `O=C(CSS(=O)(=O)O)c1ccccc1` are 6%, 15% and 18.2%.
